# Assay results published in PubChem BioAssay.
# Inconclusive results are not listed. Active and inactive are the calls of the source.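 The calls were made as follows, unless noted: active = efflux inhibition above 0.42, the validation set average plus 4 SD; inconclusive = no clear call, values can overlap the other calls; inactive = the rest.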
# Columns and labels:
# [1] = yeast TOR pathway RPL19A-GFP modulators, primary screen, cell-based, S. cerevisiae, multiplex flow cytometry (AID 1862; in the data active = percent of DMSO control GFP below about 86%;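 also: lower values mimic rapamycin by blocking the RPL19A rise seen in DMSO cells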); conditions: S. cerevisiae RPL19A-GFP strain, flow cytometry fluorescence, 3 h; at 10 µM; stronger effect = lower value
# [2] = modulators of MEP2-GFP levels in yeast, primary screen, S. cerevisiae, multiplex flow cytometry (AID 1867;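 active = GFP response, as percent of the DMSO control, above the screen-wide mean plus 3 SD, about 139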;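 also: median GFP channel fluorescence of barcode-gated MEP2-GFP cells measured by flow cytometry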); conditions: S. cerevisiae MEP2-GFP strain, 3 h, at 10 µM, stronger effect = higher value, 100% means same as DMSO wells
# [3] = modulators of CIT2-GFP expression in yeast, primary screen, S. cerevisiae, GFP fusion, multiplex flow cytometry (AID 1870;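 active = percent response above a set limit, the screen-wide mean plus 3 SD, cut at about 130% in these data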;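 also: barcoded CIT2-GFP strain pooled with four other GFP strains with rapamycin as positive control; median GFP fluorescence per well over plate mean of DMSO wells so 100% = DMSO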); conditions: 3 h, at 10 µM, stronger effect = higher value
# [4] = modulators of LAP4-GFP expression in yeast, primary screen, S. cerevisiae, multiplex flow cytometry (AID 1873;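 active = GFP signal, as percent of the solvent control, above the screen mean plus 3 SD, about 149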); conditions: 3 h, at 10 µM, stronger effect = higher value
# [5] = modulators of AGP1-GFP expression in yeast TOR pathway, primary screen, cell-based, multiplex flow cytometry, S. cerevisiae (AID 1887;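 active = GFP signal above the screen-wide mean plus 3 SD, that is over about 124.5% of the solvent control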;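 also: AGP1-GFP fusion strain of S. cerevisiae within a five-strain barcoded multiplex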); conditions: 3 h, at 10 µM, stronger effect = higher value
# [6] = inhibitors of CD8+ T cell-vesicle binding, pilot screen, LFA-1/ICAM-1 modulator project, MLPCN validation set, flow cytometry (AID 2523;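 active = response below a set limit, under 55% cells CD8-positive and vesicle-bound, and CD8 cells' 90th-percentile brightness under 279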;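 as to vesicle binding response: mean PE anti-B7-1 fluorescence of CD8+ cells relative to row control; 100% = QL9-loaded vesicles with DMSO vehicle in the same plate row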); conditions: 2C mouse CD8+ T cells, at 7 µM, stronger effect = lower value; double positive events: measured here: CD8+/vesicle+ event percentage
# [7] = biological target: Integrin beta-1 (Homo sapiens) + Integrin alpha-4 (Homo sapiens) (UniProt P13612+P05556); experiment: inhibition of HUTS-21 binding to VLA-4, pilot screen, VLA-4 allosteric modulator project, U937 cells, HUTS-21 mAb, flow cytometry, validation set (AID 2674;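 active = inhibition above 50%, about 3 SD of the validation set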;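 also: antibody binding induced by the VLA-4 ligand LDV present at three times its Kd; 0% = LDV ligand with antibody and no compound and 100% = antibody without LDV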); conditions: HUTS-21 LIBS mAb binding, at 6.7 µM, stronger effect = higher value, binding induced by LDV ligand
# Sequence of Integrin beta-1 (Homo sapiens) + Integrin alpha-4 (Homo sapiens) (P05556 whole entry, looked up): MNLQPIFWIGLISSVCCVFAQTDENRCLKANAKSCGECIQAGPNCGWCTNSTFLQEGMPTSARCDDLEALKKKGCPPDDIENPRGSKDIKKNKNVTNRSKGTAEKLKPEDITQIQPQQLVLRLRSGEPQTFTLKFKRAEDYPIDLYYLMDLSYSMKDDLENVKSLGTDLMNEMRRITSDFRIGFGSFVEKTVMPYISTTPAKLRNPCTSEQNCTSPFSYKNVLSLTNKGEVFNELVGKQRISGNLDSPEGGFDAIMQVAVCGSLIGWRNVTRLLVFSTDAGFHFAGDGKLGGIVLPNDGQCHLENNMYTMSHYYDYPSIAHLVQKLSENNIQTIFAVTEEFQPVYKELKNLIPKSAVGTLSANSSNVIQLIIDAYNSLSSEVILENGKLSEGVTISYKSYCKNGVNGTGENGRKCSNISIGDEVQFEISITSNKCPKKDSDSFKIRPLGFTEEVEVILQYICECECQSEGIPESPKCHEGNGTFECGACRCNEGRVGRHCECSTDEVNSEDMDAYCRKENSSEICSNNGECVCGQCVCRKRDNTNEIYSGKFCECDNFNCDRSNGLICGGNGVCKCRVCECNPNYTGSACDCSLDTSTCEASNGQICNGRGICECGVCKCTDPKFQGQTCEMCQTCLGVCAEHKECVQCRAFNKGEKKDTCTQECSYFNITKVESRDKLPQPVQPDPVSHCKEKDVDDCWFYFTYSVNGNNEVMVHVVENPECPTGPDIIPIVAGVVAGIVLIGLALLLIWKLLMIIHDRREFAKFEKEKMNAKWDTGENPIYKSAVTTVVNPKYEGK
# Sequence of Integrin beta-1 (Homo sapiens) + Integrin alpha-4 (Homo sapiens) (P13612 whole entry, looked up): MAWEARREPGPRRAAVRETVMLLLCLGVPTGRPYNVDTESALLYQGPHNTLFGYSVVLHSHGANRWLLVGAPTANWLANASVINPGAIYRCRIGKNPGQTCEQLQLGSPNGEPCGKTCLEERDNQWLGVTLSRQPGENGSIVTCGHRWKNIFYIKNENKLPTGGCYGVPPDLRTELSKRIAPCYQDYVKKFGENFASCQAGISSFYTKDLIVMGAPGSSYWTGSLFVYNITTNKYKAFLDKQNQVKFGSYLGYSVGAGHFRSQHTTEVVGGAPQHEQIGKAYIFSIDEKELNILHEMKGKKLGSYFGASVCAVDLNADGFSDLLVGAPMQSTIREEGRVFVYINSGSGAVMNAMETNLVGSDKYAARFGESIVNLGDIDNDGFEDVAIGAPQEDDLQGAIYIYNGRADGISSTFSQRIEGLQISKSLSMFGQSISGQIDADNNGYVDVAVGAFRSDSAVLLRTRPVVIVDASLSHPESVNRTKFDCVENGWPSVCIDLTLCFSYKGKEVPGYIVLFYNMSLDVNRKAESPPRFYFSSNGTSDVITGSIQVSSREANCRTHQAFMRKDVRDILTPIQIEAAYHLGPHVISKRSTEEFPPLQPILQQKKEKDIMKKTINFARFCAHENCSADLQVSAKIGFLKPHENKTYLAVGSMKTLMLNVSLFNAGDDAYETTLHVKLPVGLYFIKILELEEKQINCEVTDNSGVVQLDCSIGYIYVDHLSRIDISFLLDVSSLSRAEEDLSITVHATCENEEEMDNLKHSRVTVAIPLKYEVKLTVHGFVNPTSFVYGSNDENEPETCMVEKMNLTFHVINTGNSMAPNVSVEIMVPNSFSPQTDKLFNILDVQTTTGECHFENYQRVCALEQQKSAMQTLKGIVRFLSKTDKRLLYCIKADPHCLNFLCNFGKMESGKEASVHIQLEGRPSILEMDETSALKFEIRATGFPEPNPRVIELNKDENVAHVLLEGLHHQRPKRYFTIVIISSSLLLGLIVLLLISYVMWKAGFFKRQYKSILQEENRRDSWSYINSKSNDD
# [8] = superoxide lowering in aged yeast cells, pilot screen, validation compound set (AID 2706;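 active = superoxide response below 65% of plate, a cut near 3 SD across the whole screen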;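 also: yeast exposed to compound for one week at 30 degrees C before staining; 100% = mean of all compound wells on the same plate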); conditions: S. cerevisiae aging, superoxide DHE fluorescence; at 10 µM; stronger effect = lower value
# [9] = biological target: Beta-adrenergic receptor kinase 1 (Homo sapiens) (UniProt P25098); experiment: GRK2 binders displacing RNA aptamer, biochemical, validation, human GRK2, bead flow cytometry (AID 488806;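 active = aptamer binding inhibition above 30%, about 3 SD of noise from non-fluorescent compounds; inactive = inhibition at or below 30%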); conditions: bead-bound GRK2, FAM-aptamer displacement, at 10 µM, stronger effect = higher value
# Sequence of Beta-adrenergic receptor kinase 1 (Homo sapiens) (P25098 whole entry, looked up): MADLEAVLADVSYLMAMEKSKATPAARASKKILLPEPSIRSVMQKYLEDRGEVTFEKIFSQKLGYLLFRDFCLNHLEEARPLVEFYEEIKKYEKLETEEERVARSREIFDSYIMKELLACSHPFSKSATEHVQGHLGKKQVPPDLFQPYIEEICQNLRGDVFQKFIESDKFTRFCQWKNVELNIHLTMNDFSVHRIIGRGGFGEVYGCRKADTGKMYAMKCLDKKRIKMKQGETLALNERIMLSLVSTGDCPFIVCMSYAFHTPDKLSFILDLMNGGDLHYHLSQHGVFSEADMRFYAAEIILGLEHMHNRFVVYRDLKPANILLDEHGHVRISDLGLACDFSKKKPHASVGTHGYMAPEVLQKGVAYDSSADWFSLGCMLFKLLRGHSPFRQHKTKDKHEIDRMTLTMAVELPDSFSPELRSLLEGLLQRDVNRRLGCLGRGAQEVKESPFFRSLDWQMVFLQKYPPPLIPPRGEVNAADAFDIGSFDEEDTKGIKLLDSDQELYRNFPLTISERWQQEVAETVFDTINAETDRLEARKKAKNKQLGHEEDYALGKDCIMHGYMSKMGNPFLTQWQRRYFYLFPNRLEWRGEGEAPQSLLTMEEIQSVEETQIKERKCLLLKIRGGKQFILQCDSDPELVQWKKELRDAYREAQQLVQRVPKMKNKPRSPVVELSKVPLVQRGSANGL
# [10] = biological target: Beta-2 adrenergic receptor (Homo sapiens) (UniProt P07550); experiment: beta2AR agonists driving receptor internalization, pilot screen, cell-based, FAP fluorogen, flow cytometry, validation set (AID 504459;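 active = percent response above 42, roughly 3 SD of non-fluorescent test compounds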;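 also: agonist-driven loss of surface beta2AR via internalization measured by FAP dye flow cytometry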); conditions: Am2.2-beta2AR cells, FAP surface receptor flow cytometry; at 10 µM; stronger effect = higher value
# Sequence of Beta-2 adrenergic receptor (Homo sapiens) (P07550 whole entry, looked up): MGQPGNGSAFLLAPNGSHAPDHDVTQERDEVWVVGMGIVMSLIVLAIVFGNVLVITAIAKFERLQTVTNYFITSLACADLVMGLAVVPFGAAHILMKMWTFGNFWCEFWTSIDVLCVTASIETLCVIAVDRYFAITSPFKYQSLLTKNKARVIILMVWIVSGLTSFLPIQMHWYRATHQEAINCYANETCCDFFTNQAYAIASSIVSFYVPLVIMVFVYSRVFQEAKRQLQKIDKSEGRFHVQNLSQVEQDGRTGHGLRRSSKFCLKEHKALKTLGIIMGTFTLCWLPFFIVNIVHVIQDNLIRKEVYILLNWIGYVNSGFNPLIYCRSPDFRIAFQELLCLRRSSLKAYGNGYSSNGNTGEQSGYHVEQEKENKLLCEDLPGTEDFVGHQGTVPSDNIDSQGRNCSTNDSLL
# [11] = biological target: AP-2 complex subunit beta (Homo sapiens) (UniProt P63010); experiment: inhibitors of arrestin peptide binding to AP2, pilot screen, biochemical, validation set, GST-AP2 beads, flow cytometry (AID 504541;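 active = inhibition above 54%, about 3 SD of non-fluorescent compounds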;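 also: AP2 carries R879A mutation and is captured from E. coli lysate; bead-bound FITC arrestin peptide fluorescence measuring arrestin peptide binding to AP2; 0% = DMSO wells and 100% = excess unlabeled arrestin peptide control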); conditions: FITC arrestin peptide, at 10 µM, stronger effect = higher value, AP2 beta2 appendage fragment, R879A mutant
# Sequence of AP-2 complex subunit beta (Homo sapiens) (P63010 whole entry, looked up, the tested form may be a part, one chain of several): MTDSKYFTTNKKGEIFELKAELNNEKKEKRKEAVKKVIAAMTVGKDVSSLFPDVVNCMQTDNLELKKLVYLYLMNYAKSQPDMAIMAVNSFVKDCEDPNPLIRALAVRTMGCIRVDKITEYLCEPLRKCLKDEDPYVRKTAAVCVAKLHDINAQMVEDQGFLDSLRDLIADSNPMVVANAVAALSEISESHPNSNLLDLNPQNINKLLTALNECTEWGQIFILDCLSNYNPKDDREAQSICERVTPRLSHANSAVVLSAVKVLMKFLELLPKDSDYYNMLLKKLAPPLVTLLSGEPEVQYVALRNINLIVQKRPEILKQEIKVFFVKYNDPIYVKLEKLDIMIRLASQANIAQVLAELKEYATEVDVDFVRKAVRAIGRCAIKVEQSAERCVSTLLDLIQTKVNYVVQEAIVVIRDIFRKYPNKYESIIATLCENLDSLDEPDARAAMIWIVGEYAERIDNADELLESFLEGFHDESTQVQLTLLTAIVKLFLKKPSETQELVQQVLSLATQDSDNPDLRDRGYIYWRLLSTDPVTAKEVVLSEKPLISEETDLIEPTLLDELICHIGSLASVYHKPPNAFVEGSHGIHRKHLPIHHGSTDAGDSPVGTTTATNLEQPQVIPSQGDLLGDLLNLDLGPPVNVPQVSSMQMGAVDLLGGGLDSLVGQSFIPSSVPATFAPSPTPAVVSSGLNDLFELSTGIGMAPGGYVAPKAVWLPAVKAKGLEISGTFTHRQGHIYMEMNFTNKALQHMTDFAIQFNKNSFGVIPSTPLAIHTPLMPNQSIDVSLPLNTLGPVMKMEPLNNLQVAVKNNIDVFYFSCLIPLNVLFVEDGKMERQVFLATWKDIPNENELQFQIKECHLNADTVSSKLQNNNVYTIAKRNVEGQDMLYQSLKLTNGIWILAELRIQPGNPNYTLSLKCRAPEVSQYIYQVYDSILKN
# [12] = yeast V-ATPase proton transport modulators, S. cerevisiae, pHLuorin, HTS validation (AID 504600; in the data active = response above about 15%;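 also: plate controls were DMSO for no effect and reference compound for full effect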); conditions: S. cerevisiae pHLuorin cytosolic pH, at 10 µM, stronger effect = higher value
# [13] = tested on: anti-desmoglein-3 scFv antibody binding to human DSG3; experiment: inhibitors of anti-DSG3 scFv binding to DSG3, pilot screen, biochemical, validation compound set, bead-based, flow cytometry (AID 588368;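 active = binding below the plate cutoff, the plate median minus 3 SD, with a reading above zero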;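 also: signal is the median channel fluorescence of bead-bound GFP antibody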); conditions: Protein G beads, DSG3-Fc, scFv-GFP binding, at 10 µM, stronger effect = lower value
# [14] = inhibitors of fungal efflux pumps CDR1, CDR2, MDR1, pilot screen, validation compound set, multiplex, phenotypic (AID 588506);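 also: Nile Red retained in cells so higher fluorescence means more efflux inhibition; 0 = negative control wells and 1 = enniatin B 25 µM full block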; conditions: S. cerevisiae pump-expressing triplex, Nile Red efflux flow cytometry; at 10 µM; stronger effect = higher value; the pumps come from Candida albicans
# [15] = biological target: ATP-binding cassette sub-family B member 6 (Homo sapiens) (UniProt Q9NP58); experiment: ABCB6 transporter inhibitors, pilot screen, K562-ABCB6 cells, flow cytometry, validation set (AID 588550;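 active = inhibition above the screen-wide mean plus 3 SD, about 51%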;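 also: 0% = DMSO wells and 100% = benzethonium chloride 70 µM positive control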); conditions: K562-ABCB6 porphyrin accumulation, 1 h, at 10 µM, stronger effect = higher value
# Sequence of ATP-binding cassette sub-family B member 6 (Homo sapiens) (Q9NP58 whole entry, looked up): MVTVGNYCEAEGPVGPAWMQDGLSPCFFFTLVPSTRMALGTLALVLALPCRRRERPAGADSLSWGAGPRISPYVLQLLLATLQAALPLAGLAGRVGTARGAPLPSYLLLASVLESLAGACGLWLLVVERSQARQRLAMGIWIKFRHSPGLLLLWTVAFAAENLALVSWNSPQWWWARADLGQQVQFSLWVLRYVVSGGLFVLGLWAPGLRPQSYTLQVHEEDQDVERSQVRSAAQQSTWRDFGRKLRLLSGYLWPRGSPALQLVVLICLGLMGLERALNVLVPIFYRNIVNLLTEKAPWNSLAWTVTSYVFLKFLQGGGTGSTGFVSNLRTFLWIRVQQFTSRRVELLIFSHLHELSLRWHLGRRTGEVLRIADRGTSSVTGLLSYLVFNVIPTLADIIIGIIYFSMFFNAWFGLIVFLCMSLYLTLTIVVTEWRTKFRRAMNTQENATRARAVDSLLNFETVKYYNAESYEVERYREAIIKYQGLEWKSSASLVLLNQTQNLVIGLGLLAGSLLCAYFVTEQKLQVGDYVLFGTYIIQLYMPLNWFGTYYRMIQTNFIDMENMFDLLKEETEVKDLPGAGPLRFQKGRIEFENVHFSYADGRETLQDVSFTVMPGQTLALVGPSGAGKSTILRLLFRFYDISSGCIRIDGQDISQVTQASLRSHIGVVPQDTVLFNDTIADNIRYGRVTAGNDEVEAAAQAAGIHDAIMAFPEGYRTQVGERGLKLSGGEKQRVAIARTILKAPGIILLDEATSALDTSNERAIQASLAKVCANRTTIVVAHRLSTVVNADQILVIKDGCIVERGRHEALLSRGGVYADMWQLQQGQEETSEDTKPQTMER
# [16] = promoters of myeloid differentiation in arrested cells, primary screen, cell-based, GFP/MAC1 double positive, flow cytometry, validation set (AID 588685;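 active = differentiation response of at least 50%, scaled between solvent and reference control, from cells with both markers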;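 also: compound exposure lasts four days before antibody staining and flow analysis; 0% = DMSO wells and 100% = 5 µM fulvestrant positive control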); conditions: ER-HoxA9 marrow cells, stronger effect = higher value, normalized: vehicle 0, fulvestrant 100
SMILES,percent of DMSO control GFP [1],GFP response vs DMSO [2],percent response of DMSO control [3],GFP response vs DMSO [4],"GFP response, % of DMSO [5]",double positive events [6],vesicle binding response [6],inhibition [7],superoxide response (% of plate) [8],aptamer binding inhibition [9],response [10],inhibition [11],response [12],binding (% of control) [13],efflux inhibition (fraction of control) [14],inhibition [15],differentiation response [16]
Nc1cc(-c2ccncc2)c[nH]c1=O,103% (inactive),103% (inactive),112% (inactive),102% (inactive),105% (inactive),63.1%,184% (inactive),-11.8% (inactive),82.5% (inactive),-6% (inactive),8.85% (inactive),-8.58% (inactive),-0.06% (inactive),105% (inactive),0.015 (inactive),-6% (inactive),-4.57% (inactive)
COC(=O)C1=C(C)NC(C)=C([N+](=O)[O-])C1c1ccccc1C(F)(F)F (stereo not drawn),101% (inactive),110% (inactive),98.6% (inactive),97% (inactive),105% (inactive),58.2%,160% (inactive),9.63% (inactive),102% (inactive),0% (inactive),4.56% (inactive),-3.68% (inactive),3.77% (inactive),106% (inactive),-0.3 (inactive),4% (inactive),-7.5% (inactive)
CN1CCCN(C(c2ccccc2)c2ccc(Cl)cc2)CC1 (stereo not drawn),97.1% (inactive),102% (inactive),103% (inactive),123% (inactive),120% (inactive),54.6%,171% (inactive),39.8% (inactive),107% (inactive),-14% (inactive),29.3% (inactive),-13.9% (inactive),-5.79% (inactive),107% (inactive),0.04 (inactive),2% (inactive),-7.94% (inactive)
Cc1ccc2nc(N=C(N)N)nc(C)c2c1,111% (inactive),107% (inactive),110% (inactive),114% (inactive),118% (inactive),58.7%,124% (inactive),-13.2% (inactive),91.5% (inactive),-1% (inactive),-5.11% (inactive),0.05% (inactive),5.97% (inactive),109% (inactive),-0.02 (inactive),5% (inactive),-8.96% (inactive)
CN(C)CCOC(=O)C(c1ccccc1)C1(O)CCCC1 (stereo not drawn),92% (inactive),137% (inactive),97.9% (inactive),75.9% (inactive),84.3% (inactive),65.7%,249% (inactive),13.2% (inactive),96.1% (inactive),3% (inactive),2.3% (inactive),1.31% (inactive),0.51% (inactive),103% (inactive),0.05 (inactive),14% (inactive),-6.55% (inactive)
COC(=O)CCC(=O)CN,102% (inactive),106% (inactive),110% (inactive),118% (inactive),113% (inactive),62.2%,148% (inactive),-5.11% (inactive),94% (inactive),-3% (inactive),1.35% (inactive),7.22% (inactive),-6.15% (inactive),102% (inactive),-0.11 (inactive),5% (inactive),7.13% (inactive)
COc1cccc2c1OCC1COc3c(c(=O)n(C)c(=O)n3C)C21 (stereo not drawn),101% (inactive),108% (inactive),99.6% (inactive),130% (inactive),102% (inactive),64.4%,201% (inactive),14.6% (inactive),95% (inactive),-1% (inactive),-9.55% (inactive),59.9% (active),-4.7% (inactive),101% (inactive),0.08 (inactive),2% (inactive),13.6% (inactive)
COc1cccc(CC(=O)NCC2COc3ccccc3O2)c1OC (stereo not drawn),103% (inactive),105% (inactive),101% (inactive),102% (inactive),106% (inactive),60.9%,230% (inactive),6.95% (inactive),92.8% (inactive),2% (inactive),3.04% (inactive),-3.19% (inactive),-3.58% (inactive),103% (inactive),-0.1 (inactive),63% (active),-6.03% (inactive)
CC(C)(C)c1ccc(/C=C/C(=O)N2CCCCC2)cc1,96.1% (inactive),103% (inactive),78.7% (inactive),116% (inactive),97.7% (inactive),59.2%,150% (inactive),10.5% (inactive),98.8% (inactive),1% (inactive),46.6% (active),3.48% (inactive),-0.06% (inactive),98.4% (inactive),0.26 (inactive),8% (inactive),8.8% (inactive)
Brc1c(NC2=NCCN2)ccc2nccnc12,95% (inactive),105% (inactive),93.9% (inactive),119% (inactive),103% (inactive),56.2%,191% (inactive),6.4% (inactive),95.4% (inactive),3% (inactive),-8.4% (inactive),10.1% (inactive),0.44% (inactive),102% (inactive),-0.24 (inactive),1% (inactive),-12% (inactive)
COC(=O)c1ccc(-c2ncc(-c3cccc4ccccc34)o2)cc1,98.2% (inactive),104% (inactive),105% (inactive),125% (inactive),109% (inactive),61.1%,170% (inactive),-29.2% (inactive),97.3% (inactive),-1% (inactive),-17.7% (inactive),21.1% (inactive),-15.9% (inactive),90.5% (inactive),0.17 (inactive),1% (inactive),6.83% (inactive)
COc1ccc(CCN2CNc3c(c(=O)n(C)c(=O)n3C)C2)cc1OC,99.8% (inactive),103% (inactive),102% (inactive),118% (inactive),116% (inactive),60.5%,214% (inactive),-1.97% (inactive),93.5% (inactive),-4% (inactive),-3.69% (inactive),-4.43% (inactive),-9.61% (inactive),99.7% (inactive),0.04 (inactive),-5% (inactive),-4% (inactive)
O=C1[C@@H]2[C@H](Cc3ccc(O)cc3)N[C@]3(C(=O)Nc4ccccc43)[C@@H]2C(=O)N1c1ccc(F)cc1,106% (inactive),103% (inactive),100% (inactive),90.1% (inactive),91.9% (inactive),61.1%,1070% (inactive),14.1% (inactive),90% (inactive),2% (inactive),-3.4% (inactive),3.35% (inactive),-0.08% (inactive),92.2% (inactive),0.3 (inactive),0% (inactive),6.11% (inactive)
Cc1ccc(N2CCN(C(=S)c3ccc(-c4cccc([N+](=O)[O-])c4)o3)CC2)cc1,98.1% (inactive),103% (inactive),109% (inactive),126% (inactive),124% (inactive),61.7%,217% (inactive),-4.52% (inactive),89.3% (inactive),3% (inactive),-41.3% (inactive),1.79% (inactive),-4.54% (inactive),102% (inactive),-0.13 (inactive),3% (inactive),-9.91% (inactive)
CCC(=O)O[C@]1(C(=O)CCl)[C@@H](C)C[C@H]2[C@@H]3CCC4=CC(=O)C=C[C@]4(C)[C@@]3(F)[C@@H](O)C[C@@]21C,99.8% (inactive),103% (inactive),106% (inactive),91.5% (inactive),106% (inactive),64.6%,228% (inactive),-9.13% (inactive),120% (inactive),4% (inactive),11.3% (inactive),3.88% (inactive),-2.3% (inactive),97.9% (inactive),1.03 (active),-10% (inactive),-13.3% (inactive)
O=C(NC(=S)Nc1ccc(N2CCN(C(=O)c3ccccc3)CC2)cc1)c1cccs1,96.3% (inactive),126% (inactive),116% (inactive),77% (inactive),96.1% (inactive),51.4%,106% (inactive),-4.21% (inactive),101% (inactive),0% (inactive),-15.7% (inactive),-3.24% (inactive),1.01% (inactive),107% (inactive),-0.28 (inactive),13% (inactive),-0.82% (inactive)
COc1cc(/C=C/C(=O)O)cc(S(=O)(=O)NCCCO)c1OC,97.3% (inactive),98.5% (inactive),91% (inactive),116% (inactive),105% (inactive),59.6%,157% (inactive),6.4% (inactive),95.1% (inactive),5% (inactive),8.94% (inactive),-5.7% (inactive),-0.12% (inactive),96.6% (inactive),-0.13 (inactive),5% (inactive),-15.2% (inactive)
NC[C@H]1O[C@H](O[C@H]2[C@H](O)[C@@H](O[C@H]3O[C@H](CO)[C@@H](O)[C@H](N)[C@H]3O)[C@H](N)C[C@@H]2N)[C@H](N)C[C@@H]1O,101% (inactive),102% (inactive),95.1% (inactive),109% (inactive),110% (inactive),63.2%,273% (inactive),12.5% (inactive),110% (inactive),3% (inactive),-5.14% (inactive),-4.09% (inactive),-21.1% (inactive),109% (inactive),0.04 (inactive),2% (inactive),-7.94% (inactive)
O=c1cc(CN2CCN(c3cccc(Cl)c3)CC2)c2cc(O)c(-c3ccccc3)cc2o1,93% (inactive),133% (inactive),102% (inactive),83.1% (inactive),92.8% (inactive),69.1%,265% (inactive),0.64% (inactive),113% (inactive),0% (inactive),6.6% (inactive),-0.51% (inactive),-1.13% (inactive),97.8% (inactive),-0.02 (inactive),11% (inactive),-12.3% (inactive)
